High-throughput results: PubChem BioAssay, National Center for Advancing Translational Sciences (NCATS)
FLuc counter: counter-screen for miR-21 project: firefly luciferase inhibitors or activators; purified FLuc, Km substrates, luminescence inhibition; Potency, µM (top dose mostly 57.5 µM), for inactives: top-dose activity change, negative = inhibition, actives largely listed as inhibitors; actives 6.9% (n = 360,000); AID 588342;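 also: plate controls were vehicle for no effect and reference inhibitor for full effect; nearly all actives have a fitted effect of over 55% in size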
Target sequence (P08659 whole entry, looked up): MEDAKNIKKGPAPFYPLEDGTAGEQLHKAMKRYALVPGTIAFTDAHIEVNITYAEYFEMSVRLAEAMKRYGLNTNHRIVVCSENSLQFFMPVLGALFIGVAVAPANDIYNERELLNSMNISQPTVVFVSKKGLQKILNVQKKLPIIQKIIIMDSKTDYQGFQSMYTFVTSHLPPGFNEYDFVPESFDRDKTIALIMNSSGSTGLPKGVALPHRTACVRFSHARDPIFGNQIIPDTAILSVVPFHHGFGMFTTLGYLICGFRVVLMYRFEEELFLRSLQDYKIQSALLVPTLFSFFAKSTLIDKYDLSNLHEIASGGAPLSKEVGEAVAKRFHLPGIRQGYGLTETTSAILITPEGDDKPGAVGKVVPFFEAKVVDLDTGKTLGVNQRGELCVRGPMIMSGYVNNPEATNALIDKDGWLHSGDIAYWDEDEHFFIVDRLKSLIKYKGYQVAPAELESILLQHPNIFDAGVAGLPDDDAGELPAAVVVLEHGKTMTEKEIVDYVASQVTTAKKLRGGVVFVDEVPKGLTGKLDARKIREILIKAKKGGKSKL
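Biochemical qHTS of compounds, final roughly 60 µM downward over six points, against 10 nM purified firefly luciferase using Km concentrations of substrates (10 uM D-luciferin, 10 uM ATP) in Tris acetate pH 7.5 buffer; luminescence output.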
ELG1 genotoxic: inducers of genotoxicity in HEK293T ELG1-luciferase cells; HEK293T ELG1-luciferase reporter, luminescence, 16 h; Potency, µM (top dose mostly 46 µM), for inactives: at the top dose activity change, positive = activation, hits mostly activators; actives 1.3% (n = 330,000); AID 504466; also: % of control where 0% means no effect; nearly all actives have a fitted effect of over 60% in size
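ELG1-luciferase HEK293T cells, 2,000/well; compound pinned in; 16 hr, 37 °C, 5% CO2; ONE-Glo, 30 min RT; luminescence on CCD imager.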
ELG1 DNA repair: ELG1-dependent DNA repair inhibition; HEK293T ELG1-luciferase reporter, luminescence, 16 h; DNA damage induced by 5-fluorouridine; Potency, µM (titrated, usually from 46.1 µM), inactives show at the highest dose activity change, negative = inhibition, most hits filed as inhibitors; actives 2.3% (n = 330,000); AID 504467; also: % is scaled to controls: 0 for no effect and ±100 for the full control effect; nearly all actives have a fitted effect of over 55% in size
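Overnight (16 hr) co-exposure of 2,000 cells/well to 5-fluorouridine and compound at 37 °C preceded detection. Luciferase was quantified via ONE-Glo luminescence; loss of signal denotes inhibition.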
NPC1 promoter act: activates the NPC1 promoter | Huh7 NPC1 promoter luciferase reporter, 24 h | Potency, µM (titrated, usually from 9.22 µM), for inactives: at the highest dose activation, usual class: activators | actives 2.4% (n = 320,000); also: % of control where 0% means no effect; nearly all actives have a fitted effect of over 60% in size
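Stably transfected Huh7 (NPC1 promoter→luciferase), 1500 cells/well in Opti-MEM + 10% FBS, 2 h settle, then compound 24 h at 37 °C. Luminescence after 10 min with Amplite reagent.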
Rab9 prom act: Rab9 promoter activation; Huh7 Rab9 promoter-luciferase reporter, luminescence, 24 h; Potency, µM (top dose mostly 9.22 µM), for the others: at the top dose activation, negative = inhibition, hits mostly activators; actives 2.8% (n = 320,000); also: % of control where 0% means no effect; nearly all actives have a fitted effect of over 60% in size
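Quantitative HTS format; Huh7 Rab9-luciferase reporter cells (1500/well) receive compound 2 h post-plating, incubate 24 h at 37 °C, then get luciferase reagent for 10 min before luminescence reading.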
SMN2 splice enh: SMN2 splice variant enhancement | HEK293 SMN2-luciferase splicing reporter, luminescence, 30-36 h | Potency, µM (doses to about 46.1 µM), for the others: top-dose activity change, positive = activation, hits mostly activators | actives 2.8% (n = 210,000) | AID 1458; also: % of control where 0% means no effect; nearly all actives have a fitted effect of over 55% in size
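HEK293 cells carry an SMN2 minigene-luciferase reporter in which exon 7 inclusion puts luciferase in frame. Cells were seeded at 2000 cells/well, attached for 10-12 hours, then exposed to compounds for 30-36 hours at 37C before ONE-Glo luminescence.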
The depositor's hits bear a star; ? = inconclusive; . = not tested or not shown; [ ] = dose if it differs, or a comment. In the library only some 9.2% were active in any assay of this set; here they are far more common. Calls follow the shape of the dose curve; as a rule, active = well fitted curve in the direction sought with a large enough effect; inconclusive = small, poorly fitted or top-dose-only effect, or another doubt; inactive = no such curve, though single readings can be large; an effect the other way counts as inactive or inconclusive. Potency is read from the fitted curve at half-maximal effect.

SMILES	FLuc counter	ELG1 genotoxic	ELG1 DNA repair	NPC1 promoter act	Rab9 prom act	SMN2 splice enh
O=C(c1ccc(Br)cc1)c1cc2ccc(O)cc2oc1=O	?	2.4%	?	5.9%	2.0%	.
CCCn1c(C)cs/c1=N\C(=S)Nc1ccccc1	2.8%	1.7%	3.8%	8.9%	2.6%	1.0%
CC(=O)c1nccs1	8.0%	1.3%	14.1%	-1.2%	-5.7%	-3.9%
Cc1nn(-c2ccccc2)c(Cl)c1/C=N/Nc1nc2ccccc2[nH]1	0.477µM*	2.59µM*	?	0.562µM*	0.447µM*	.
O=C(Nc1nnc(C2CCCO2)s1)c1ccc(Br)cc1 (configuration not stated)	?	?	?	3.55µM*	?	26.8%
Cc1ccnc2c1ccc1ccccc12	16.9µM*	2.1%	20.6%	-5.9%	13.1%	.
CCN1C(=O)c2cccc3c(S(=O)(=O)NCC4CCCO4)ccc1c23 (configuration not stated)	-1.2%	14.6µM*	?	-0.4%	-2.3%	.
COc1cccc(-n2cc(C(=O)OCc3ccc(Cl)cc3)c3ccccc3c2=O)c1	-3.2%	.	.	.	.	.
Oc1ccc(Cl)cc1-c1cc(-c2ccccc2)n[nH]1	?	12.2%	18.8%	-7.5%	-4.0%	15.9%
O=C(C1=C[C@@H](C2CC2)C[C@@H](OCc2ccc(CO)cc2)O1)N1CCN(Cc2ccccc2)CC1	2.2%	-6.7%	?	-1.0%	-0.3%	.
Cc1ccc(C(=O)Nc2ccc(Cl)cc2C(F)(F)F)c(Cl)c1	10.7µM*	27.1%	?	25.8%	?	?
O=C(O)COc1ccccc1/C=N/NC(=O)c1cc(-c2ccccc2)nc2ccccc12	2.69µM*	0.4%	3.4%	-0.5%	-2.0%	.
CC1(C)CC(=O)C(C(C2=C(O)CC(C)(C)CC2=O)c2cccs2)C(=O)C1 (configuration not stated)	16.9µM*	3.0%	14.2%	-4.4%	-1.2%	.
CSc1ccc(S(=O)(=O)Nc2ccc3c(c2)NC(=O)CC3)cc1	-3.8%	-7.4%	8.2µM*	-7.7%	-7.9%	-58.3%
Cc1csc(NC(=O)Cc2ccccc2Cl)n1	16.9µM*	?	?	?	5.01µM*	.
Cc1cc(NC(=O)c2ccc(NC(=O)C(C)Oc3ccccc3)cc2)no1 (configuration not stated)	-0.3%	-2.6%	-24.3%	0.6%	2.3%	1.2%
Cc1ccccc1Nc1c(-c2ccsc2)nc2c(C)cccn12	?	.	.	.	.	12.6µM*
C=CCC1(CC=C)CCCN1C(=O)C1CCC(=O)N(CCc2ccccc2)C1 (configuration not stated)	10.7µM*	?	?	3.98µM*	2.82µM*	.
COc1cccc(N2CCN(C(=O)CN3C(=O)NC(C)(c4ccc5ccccc5c4)C3=O)CC2)c1 (configuration not stated)	-7.3%	?	?	-5.3%	-11.1%	.
COc1cccc(C(=O)Nc2cc(NC(=O)c3cccs3)ccc2C)c1OC	21.3µM*	-14.4%	16.4µM*	-1.9%	3.5%	.
CSc1nsc(/C=C/Nc2ccc(C(=O)O)cc2)c1C#N	12µM*	-7.1%	1.8%	-4.0%	14.3%	3.2%
Cc1ccc(NC(=O)CNC(=O)Cn2c(C)cc3ccccc3c2=O)cc1F	-2.5%	.	.	.	.	18.8%
Cc1c(C(=O)OCc2nc3ccsc3c(=O)[nH]2)oc2ccccc12	-1.8%	-0.2%	-0.4%	-1.4%	-2.0%	.
CC(NCc1cccs1)c1ccccc1 (configuration not stated)	-1.8%	0.0%	7.8%	2.5%	0.4%	-23.1%
O=C1c2ccccc2C(=O)N1CCC1=CCCCC1	15.1µM*	?	?	5.6%	10.3%	21.4%
CC(C)(C)C1CCC(C(=O)Nc2nccs2)CC1 (configuration not stated)	?	-0.8%	?	?	27.3%	.
